Measurements: PubChem BioAssay AID1159580 (chemical genetic matrix, 2015)
In all, about 5,500 compounds went through this assay and about 2,000 (36%) were called active. Roughly 18% stayed inconclusive and do not appear here. No stated cut-off is given here; in the data, active means normalized growth mostly below about 0.91 (no sharp cut-off); inconclusive means no clear call, values can overlap the other calls; inactive means mostly above about 0.92. This is one part of the list.

Assay: chemical genetic growth profiling, strain panel (AID 1159580);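 further: tested at 20 µM; growth read once vehicle control cultures reached saturation at 30 °C; 1 = growth at the plate median or of vehicle wells; lower values mean less growth of the strain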
Conditions: growth OD

Measured: normalized growth

CC(C)Nc1nc(Cl)nc(NC(C)C)n1
inactive: S. cerevisiae deletion strains, locus YJR075W, strain HOC1, hits give low values 1.01 | S. cerevisiae deletion strains, locus YKL009W, strain mrt4, hits give low values 1.01 | S. cerevisiae deletion strains, locus YKL068W, hits give low values 1.01 | S. cerevisiae deletion strains, locus YKL085W, strain MDH1 (second series), hits give low values 1 | S. cerevisiae deletion strains, locus YKL085W, strain MDH1, hits give low values 1 | S. cerevisiae deletion strains, locus YKL160W, strain elf1, hits give low values 1 | S. cerevisiae deletion strains, locus YKL190W, strain CNB1, hits give low values 1.01 | S. cerevisiae deletion strains, locus YKR001C, strain vps1, hits give low values 1.01 | S. cerevisiae deletion strains, locus YKR026C, strain gcn3, hits give low values 0.994 | S. cerevisiae deletion strains, locus YKR091W, strain srl3, hits give low values 0.998 | S. cerevisiae deletion strains, locus YLL001W, strain dnm1, hits give low values 1.01 | S. cerevisiae deletion strains, locus YLL026W, hits give low values 0.991 | S. cerevisiae deletion strains, locus YLL041C, strain sdh2, hits give low values 1 | S. cerevisiae deletion strains, locus YLR027C, strain aat2, hits give low values 0.995 | S. cerevisiae deletion strains, locus YLR039C, strain RIC1, hits give low values 0.995 | S. cerevisiae deletion strains, locus YLR058C, strain SHM2, hits give low values 1.01 | S. cerevisiae deletion strains, locus YLR102C, strain apc9, hits give low values 1.02 | S. cerevisiae deletion strains, locus YLR113W, strain HOG1, hits give low values 1 | S. cerevisiae deletion strains, locus YLR221C, strain rsa3, hits give low values 0.994 | S. cerevisiae deletion strains, locus YLR258W, strain gsy2, hits give low values 1 | S. cerevisiae deletion strains, locus YLR262C, strain YPT6 (second series), hits give low values 0.935 | S. cerevisiae deletion strains, locus YLR262C, strain YPT6, hits give low values 0.984 | S. cerevisiae deletion strains, locus YLR268W, strain sec22, hits give low values 0.992 | S. cerevisiae deletion strains, locus YLR320W, strain mms22, hits give low values 0.995 | S. cerevisiae deletion strains, locus YLR330W, strain CHS5, hits give low values 1.01 | S. cerevisiae deletion strains, locus YLR342W, strain FKS1 (second series), hits give low values 1.01 | S. cerevisiae deletion strains, locus YLR342W, strain FKS1, hits give low values 1.01 | S. cerevisiae deletion strains, locus YLR357W, strain rsc2, hits give low values 0.95 | S. cerevisiae deletion strains, locus YLR370C, strain arc18, hits give low values 1 | S. cerevisiae deletion strains, locus YLR371W, strain rom2, hits give low values 1.01 | S. cerevisiae deletion strains, locus YLR384C, strain iki3, hits give low values 1 | S. cerevisiae deletion strains, locus YLR418C, strain cdc73, hits give low values 0.979 | S. cerevisiae deletion strains, locus YML016C, strain PPZ1, hits give low values 1.01 | S. cerevisiae deletion strains, locus YML032C, strain rad52, hits give low values 1.01 | S. cerevisiae deletion strains, locus YML120C, strain ndi1, hits give low values 0.998 | S. cerevisiae deletion strains, locus YML124C, strain tub3, hits give low values 1.01 | S. cerevisiae deletion strains, locus YMR058W, strain fet3, hits give low values 1.01 | S. cerevisiae deletion strains, locus YMR078C, strain ctf18, hits give low values 1.02 | S. cerevisiae deletion strains, locus YMR125W, strain sto1, hits give low values 0.997 | S. cerevisiae deletion strains, locus YMR129W, hits give low values 0.994 | S. cerevisiae deletion strains, locus YMR205C, strain PFK2, hits give low values 0.985 | S. cerevisiae deletion strains, locus YMR223W, strain ubp8, hits give low values 1.01 | S. cerevisiae deletion strains, locus YMR231W, strain pep5, hits give low values 0.999 | S. cerevisiae deletion strains, locus YMR263W, strain SAP30, hits give low values 1.02 | S. cerevisiae deletion strains, locus YMR307W, strain GAS1, hits give low values 1.02 | S. cerevisiae deletion strains, locus YNL067W, strain RPL9B, hits give low values 0.999 | S. cerevisiae deletion strains, locus YNL071W, strain lat1, hits give low values 1 | S. cerevisiae deletion strains, locus YNL128W, strain TEP1, hits give low values 1 | S. cerevisiae deletion strains, locus YNL153C, strain GIM3, hits give low values 0.989 | S. cerevisiae deletion strains, locus YNL183C, strain NPR1, hits give low values 0.935 | S. cerevisiae deletion strains, locus YNL209W, strain ssb2, hits give low values 0.999 | S. cerevisiae deletion strains, locus YNL233W, strain BNI4, hits give low values 1.02 | S. cerevisiae deletion strains, locus YNL248C, strain rpa49, hits give low values 0.982 | S. cerevisiae deletion strains, locus YNL250W, strain rad50, hits give low values 1.01 | S. cerevisiae deletion strains, locus YNL271C, strain bni1, hits give low values 1.01 | S. cerevisiae deletion strains, locus YNL298W, strain CLA4, hits give low values 1.02 | S. cerevisiae deletion strains, locus YNL307C, strain MCK1, hits give low values 1.02 | S. cerevisiae deletion strains, locus YNL322C, strain KRE1 (second series), hits give low values 0.992 | S. cerevisiae deletion strains, locus YNL322C, strain KRE1, hits give low values 1.01 | S. cerevisiae deletion strains, locus YNR049C, strain mso1, hits give low values 1 | S. cerevisiae deletion strains, locus YNR052C, strain pop2, hits give low values 1.01 | S. cerevisiae deletion strains, locus YOL006C, strain TOP1, hits give low values 1.03 | S. cerevisiae deletion strains, locus YOL012C, strain htz1 0.789 | S. cerevisiae deletion strains, locus YOL147C, strain pex11, hits give low values 1.01 | S. cerevisiae deletion strains, locus YOR001W, strain rrp6, hits give low values 0.999 | S. cerevisiae deletion strains, locus YOR061W, strain CKA2, hits give low values 0.998 | S. cerevisiae deletion strains, locus YOR069W, strain VPS5, hits give low values 1.01 | S. cerevisiae deletion strains, locus YOR070C, strain gyp1, hits give low values 1.01 | S. cerevisiae deletion strains, locus YOR080W, strain dia2, hits give low values 0.994 | S. cerevisiae deletion strains, locus YOR083W, strain WHI5, hits give low values 1 | S. cerevisiae deletion strains, locus YOR106W, strain vam3, hits give low values 1.01 | S. cerevisiae deletion strains, locus YOR136W, strain idh2, hits give low values 1.01 | S. cerevisiae deletion strains, locus YOR144C, strain elg1, hits give low values 1 | S. cerevisiae deletion strains, locus YOR184W, strain ser1, hits give low values 1.02 | S. cerevisiae deletion strains, locus YOR231W, strain MKK1, hits give low values 0.978 | S. cerevisiae deletion strains, locus YOR265W, strain rbl2, hits give low values 1 | S. cerevisiae deletion strains, locus YOR270C, strain vph1, hits give low values 1.01 | S. cerevisiae deletion strains, locus YOR290C, strain snf2, hits give low values 1.02 | S. cerevisiae deletion strains, locus YOR316C, strain cot1, hits give low values 1.01 | S. cerevisiae deletion strains, locus YPL051W, strain arl3, hits give low values 0.997 | S. cerevisiae deletion strains, locus YPL055C, strain LGE1, hits give low values 0.983 | S. cerevisiae deletion strains, locus YPL078C, strain atp4, hits give low values 0.999 | S. cerevisiae deletion strains, locus YPL106C, strain sse1, hits give low values 1 | S. cerevisiae deletion strains, locus YPL240C, strain hsp82, hits give low values 1.01 | S. cerevisiae deletion strains, locus YPL241C, strain CIN2, hits give low values 1 | S. cerevisiae deletion strains, locus YPL256C, strain CLN2, hits give low values 0.966 | S. cerevisiae deletion strains, locus YPR119W, strain clb2, hits give low values 1.01 | S. cerevisiae deletion strains, locus YPR141C, strain kar3, hits give low values 1.02 | S. cerevisiae deletion strains, locus YPR163C, strain tif3, hits give low values 1 | S. cerevisiae deletion strains, locus YPR167C, strain met16, hits give low values 1.01 | S. cerevisiae deletion strains, strain wtn01, hits give low values 1.01 | S. cerevisiae strains, strain wild type, hits give low values 1
